Laboratory results reported in ChEMBL document CHEMBL4296182, “CO-ADD screening of NIH NCI Diversity Set V”.
For part of these data: Potency and affinity values are given separately.

What was measured:
Staphylococcus aureus = assay: Antibacterial activity against Staphylococcus aureus MRSA ATCC 43300 (CO-ADD:GP_020); MIC in CAMBH media using NBS plates, by Resazurin F(560/590); assay type: functional; settings: Concentration 20 uM, ASSAY_TEST Inhibition of Bacterial Growth, detection method Resazurin, Fluorescence (ex560/em590), MEDIA CAMHB, plate type 384well, CORNING #3640, time 18 hr
Acinetobacter baumannii = assay: Antibacterial activity against Acinetobacter baumannii ATCC 19606 (CO-ADD:GN_034); MIC in CAMBH media using NBS plates, by Resazurin F(560/590); assay type: functional; settings: Concentration 20 uM, ASSAY_TEST Inhibition of Bacterial Growth, detection method Resazurin, Fluorescence (ex560/em590), MEDIA CAMHB, plate type 384well, CORNING #3640, time 18 hr
Escherichia coli = assay: Antibacterial activity against Escherichia coli ATCC 25922 (CO-ADD:GN_001); MIC in CAMBH media using NBS plates, by Resazurin F(560/590); assay type: functional; settings: Concentration 20 uM, ASSAY_TEST Inhibition of Bacterial Growth, detection method Resazurin, Fluorescence (ex560/em590), MEDIA CAMHB, plate type 384well, CORNING #3640, time 18 hr
Klebsiella pneumoniae = settings: Concentration 20 uM; ASSAY_TEST Inhibition of Bacterial Growth; detection method Absorption (OD600); MEDIA CAMHB; plate type 384well; NBS; CORNING #3640; time 18 hr
Candida albicans = settings: 20 µM
Cryptococcus neoformans = settings: Concentration 20 uM; ASSAY_TEST Inhibition of Fungal Growth; detection method Resazurin; Absorption (OD600-OD570); plate type 384well; NBS; CORNING #3640

Row | Compound | Inhibition (Staphylococcus aureus) [%] | Inhibition (Acinetobacter baumannii) [%] | Inhibition (Escherichia coli) [%] | Inhibition (Klebsiella pneumoniae) [%] | Inhibition (Candida albicans) [%] | Inhibition (Cryptococcus neoformans) [%]
1 | O=C(Nc1ccccc1)Nc1ccccn1 | 15.92 | -11.25 | 6.37 | 12.38 | 3.3 | -4.64
2 | Cn1cnc([N+](=O)[O-])c1Sc1nc[nH]n1 | 12.64 | 10.96 | 6.64 | 17.02 | 2.6 | -9.11
3 | NC(=O)CCC(C(=O)O)N1C(=O)C2C3CCC(C3)C2C1=O (stereo not drawn) | -3.52 | -4.02 | -8.27 | 4.97 | 2.39 | -5.24
4 | O=C1C(CO)C(CO)C(CO)C1CO (stereo not drawn) | 12.78 | -16.04 | 12.18 | 2.22 | -0.61 | -11.22
5 | CN(C)c1ccc(/C=C(\C#N)C(=O)c2ccccc2)cc1 | 3.86 | -12.37 | 8.74 | 11.84 | 4.91 | -12.58
6 | CC1=CC(=C2C=CC(=O)C=C2)C=C(C)N1C | 0.37 | -6.52 | 4.86 | -4.58 | 4.83 | -12.1
7 | CCC(=Cc1ccc(CC)cn1)CC | 5.02 | -14.68 | 4.35 | 10.54 | 0.05 | -5.56
8 | CN(C(=O)c1ccncc1)c1ccccc1 | 38.14 | 13.73 | 16.42 | 7.45 | 4.18 | 6.4
9 | CCOP(=O)(OCC)/C(C#N)=C/c1c[nH]c2ccccc12 | 16.69 | 9.53 | -1.43 | 13.34 | -0.38 | -5.67
10 | CSc1nc(N)c(C(=O)NC2CCCCC2)s1 | 30.14 | -5.51 | 5.05 | 13.28 | 8.55 | -3.08
11 | Cn1c(=O)c2nc(SCc3ccccn3)[nH]c2n(C)c1=S | 8.4 | 9.84 | -0.48 | 14.94 | 0.94 | -2.39
12 | O=C1Cc2cccc(O)c(=O)c2C(=O)O1 | 18.22 | 9.21 | 9.09 | 8.59 | 1.02 | -4.33
13 | Sc1nc2c[nH]c(S)nc-2n1 | 21.94 | -11.86 | 14.36 | 15.98 | 5.35 | -7.36
14 | O=C1NCCc2c1[nH]c1ccccc21 | -13.58 | -2.97 | -11.15 | 6.5 | 2.99 | -7.2
15 | Nc1ncnc2c1cnn2C1CCCCC1 | -0.45 | -2.92 | -6.81 | 9 | 1.58 | -3.99
16 | COc1ccc2c(C)cc(C)nc2n1 | 4.34 | -9.69 | 1.95 | -0.51 | 3.88 | -1.59
17 | O=C(O)CCC(=O)OCCN(Cc1ccc(Oc2ccc([N+](=O)[O-])cc2)cc1)C(=O)C(Cl)Cl | -5.95 | 0.5 | -4.03 | 4.09 | 4.52 | -1.27
18 | Cc1cccc(Nc2sc(C(=O)c3cc4cc(Cl)ccc4o3)c(N)c2C#N)c1 | 1.46 | -13.03 | 6.28 | 5.96 | 0.06 | 37.64
